Compound activity (PubChem)
Platelet DG rel = platelet dense granule release activity; AID 1663; hit rate 0.22% among 300,000; human platelet-rich plasma, SFLLRN dense granule ATP release, luminescence; inhibition, %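 (compounds screened at 7.5 µM in platelet-rich plasma)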;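 active = mean replicate score, as percent of positive control, at or above 50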
Rce1 inh = blocks yeast Ras-converting enzyme; Q03530; yeast membranes, quenched prenylated peptide cleavage fluorescence; calls only; hit rate 0.27% among 290,000;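 active = fall in fluorescence gain of 50% or more versus controls, with final raw signal at or below 3038400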;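 also: plate controls were neutral control wells for no effect and wells lacking membranes for full effect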
Target sequence (Q03530 whole entry, looked up): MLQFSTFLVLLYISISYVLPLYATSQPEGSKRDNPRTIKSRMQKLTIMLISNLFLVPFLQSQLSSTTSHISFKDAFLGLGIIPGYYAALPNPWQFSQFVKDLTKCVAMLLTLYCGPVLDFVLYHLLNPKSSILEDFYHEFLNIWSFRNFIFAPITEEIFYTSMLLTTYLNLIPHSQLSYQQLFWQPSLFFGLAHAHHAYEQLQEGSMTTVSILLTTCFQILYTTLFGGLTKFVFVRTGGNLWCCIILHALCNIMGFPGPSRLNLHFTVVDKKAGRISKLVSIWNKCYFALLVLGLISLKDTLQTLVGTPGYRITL
ABHD5 PLIN5 PPI = ABHD5-PLIN5 protein interaction inhibition | Split G. princeps luciferase complementation, luminescence, 4 h | inhibition, % at 4 µM | hit rate 0.78% among 360,000 | AID 602281;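 active = inhibition above the mean inhibition across every tested compound plus 3 SD, cut at about 22% in these data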;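 also: 0% = DMSO only wells and the 100% control is not disclosed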
PfM18AAP inh-1 = blocks P. falciparum M18 aspartyl aminopeptidase; recombinant PfM18AAP, H-Glu-NHMec fluorogenic cleavage; inhibition, % at 7.35 µM; hit rate 1.2% among 290,000; AID 1822;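 active = inhibition above the campaign mean inhibition over all tested compounds plus 3 SD, cut at about 28% in these data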;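 also: 0% = plate median of test compound wells and 100% = 2 mM ZnCl2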
Exocytosis inh = blocks lytic granule exocytosis | TALL-104 LAMP-1 surface exposure, flow cytometry; cells stimulated with thapsigargin and PMA | inhibition, % at 10 µM | AID 651702 | hit rate 0.66% among 360,000;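 active = inhibition above about 55%, limit read from the data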
PfM18AAP inh-2 = PfM18AAP inhibition, confirmation | shares compounds with PfM18AAP inh-1 | recombinant PfM18AAP, H-Glu-NHMec fluorogenic cleavage | inhibition, % at 7.35 µM | hit rate 28% among 2,400 | AID 2170;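 active = mean inhibition over replicate wells above the hit cutoff set for the earlier primary screen, cut at about 29% in these data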;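 also: 0% = median of test compound wells and 100% = 2 mM ZnCl2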
CTSL1 counter = Cathepsin L (human) inhibition, confirmation | shares compounds with PfM18AAP inh-1 | purified cathepsin L1, Z-Leu-Arg-MCA fluorescence | inhibition, % at 5.96 µM | 2,400 tested, under 10 active;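 active = average inhibition across replicates above the hit cutoff set in the earlier primary screen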;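 also: 0% = median of test compound wells and 100% = Z-Phe-Ala-diazomethylketone 1 µM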
Target sequence (P07711 whole entry, looked up): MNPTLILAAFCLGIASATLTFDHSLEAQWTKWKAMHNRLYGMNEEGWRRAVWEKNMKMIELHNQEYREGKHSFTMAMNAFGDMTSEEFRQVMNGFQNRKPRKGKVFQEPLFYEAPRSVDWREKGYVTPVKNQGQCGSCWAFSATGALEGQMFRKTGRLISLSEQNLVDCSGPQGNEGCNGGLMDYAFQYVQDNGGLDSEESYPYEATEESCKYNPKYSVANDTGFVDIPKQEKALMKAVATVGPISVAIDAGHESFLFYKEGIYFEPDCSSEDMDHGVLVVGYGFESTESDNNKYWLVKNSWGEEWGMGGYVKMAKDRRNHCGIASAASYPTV
* hit, by the source's call; i = inactive; · = no result given; + = active, no number. Hits are enriched below; roughly 2.6% of the tested compounds scored in any of these assays.

SMILES | Platelet DG rel | Rce1 inh | ABHD5 PLIN5 PPI | PfM18AAP inh-1 | Exocytosis inh | PfM18AAP inh-2 | CTSL1 counter
N#CC1=C(N)Nc2ncnn2C1c1ccccc1 (configuration not stated) | -17 | i | · | 38* | · | -41 | 0
Cc1ccc(-c2n[nH]c(=S)n2C)cc1 | -2 | i | 2 | 19 | -2 | · | ·
O=C(Nc1ccc(N2CCOCC2)cc1)c1cccc(-n2cnnc2)c1 | -1 | i | 5 | -7 | 2 | · | ·
CN(C)c1ccc(N/C=C/C(=O)C(C)(C)C)cc1 | -1 | i | -9 | 22 | 0 | · | ·
COc1cc2[nH]c(=S)nc(NCCc3ccc(S(N)(=O)=O)cc3)c2cc1OC | -3 | i | 2 | 10 | -7 | · | ·
C=CCn1c2ccccc2c2n[nH]c(=S)nc21 | 21 | i | -8 | 40* | 12 | -13 | -2
CC(C)(C)c1ccc(O)c(N=Cc2cc(Br)ccc2O)c1 | 4 | i | 3 | 56* | 0 | 88* | -3
Cc1ccc2nc3c(cc(C(=O)NCc4ccco4)c(=N)n3C3CCCC3)c(=O)n2c1 | 0 | · | 11 | 38* | 1 | -30 | 3
COc1ccc(NC(=O)CSc2nnc(-c3ccccc3Cl)n2Cc2ccco2)c(OC)c1 | 11 | i | 7 | 2 | 4 | · | ·
C=CCOc1cccc(/C=C2\C(=O)N(Cc3ccc(C)cc3)C(C)=C2C(=O)OC)c1 | 0 | i | 12 | -8 | -1 | · | ·
C=C(C)COc1ccc(-c2[nH]ncc2-c2ccc(OC)cc2)c(O)c1 | -7 | i | -26 | -4 | 1 | · | ·
O=c1c(-c2cccs2)nc2ccccc2n1C(CCc1ccccc1)c1nc2ccccc2[nH]1 (configuration not stated) | · | · | 4 | · | 0 | · | ·
O=C(CCc1ccc(O)c(O)c1)NNC(=S)NCCc1ccccc1 | -7 | i | 1 | 68* | 0 | 30* | -1
O=C(CSc1ncn[nH]1)Nc1ccccc1C(=O)O | · | i | 3 | 44* | 0 | 15 | 0
CC[C@]12c3[nH]c4cc(-c5ccco5)ccc4c3CCN1C(=O)[C@@H](CC(=O)NCCc1ccccn1)C[C@@H]2C(=O)N1CCN(C(=O)C2CC2)CC1 | · | · | 14 | · | -1 | · | ·
O=C(O)c1cccc2c1C(=O)c1ccccc1-2 | -4 | i | -1 | -6 | -1 | · | ·
COc1cc(C(=O)N2CCc3ccccc32)ccc1OCc1c(C)noc1C | -2 | i | 2 | 4 | -2 | · | ·
CC1CCC(C(C)C)C2=C1C(C#N)(C#N)C(C#N)(C#N)C(c1ccccc1)N2 (configuration not stated) | 13 | i | -10 | 36* | -12 | -32 | -2
O=c1cccccc1NCc1ccccc1 | 4 | i | 0 | 42* | 0 | -41 | 3
NNc1ccc(S(=O)(=O)N2CCCCC2)cn1 | -1 | i | 2 | 33* | 0 | 31* | 1
Cc1nonc1C(=O)N/N=C/c1ccc(O)c(O)c1 | 67* | i | -7 | 66* | 6 | 66* | -1
c1cc(-c2cn(C[C@H]3CC[C@@H]([C@@H]4CC[C@H](Cn5cc(-c6ccsc6)nn5)O4)O3)nn2)cs1 | -3 | i | 10 | -4 | 2 | · | ·
O=C(CC(Sc1ccc(Br)cc1)C(=O)O)c1ccc(Br)cc1 (configuration not stated) | 1 | i | · | -27 | · | · | ·
CC(C(=O)NCc1ccccc1)N(Cc1ccccc1Cl)C(=O)c1snc(C(N)=O)c1N (configuration not stated) | 2 | · | 2 | 9 | -4 | · | ·
CC(C)(C)C(=O)C(Oc1cccc2nonc12)n1cncn1 (configuration not stated) | 4 | i | 5 | 50* | -7 | -34 | 0
SMILES | Platelet DG rel | Rce1 inh | ABHD5 PLIN5 PPI | PfM18AAP inh-1 | Exocytosis inh | PfM18AAP inh-2 | CTSL1 counter
COc1cccc(CC(=O)OCC(=O)N(C)CC(=O)Nc2ccc(F)cc2)c1 | -16 | i | 2 | · | -2 | · | ·
CCc1nnc(NC(=O)[C@@H](NC(=O)c2cc(OC)cc(OC)c2)C(C)C)s1 | 7 | i | 6 | -3 | -4 | · | ·
CCCCN1CC(N2CCN(C)CC2)CS1(=O)=O (configuration not stated) | · | · | -10 | · | 0 | · | ·
C=CCn1c(SCC(=O)Nc2ccc(F)cc2)nnc1-c1cnccn1 | 1 | i | -4 | -4 | -3 | · | ·
Cc1nn(-c2ccccc2)c(C)c1NC(=O)c1ccc(S(=O)(=O)N2CCCC2)cc1 | 7 | i | -12 | 1 | -1 | · | ·
CSCC[C@H](NC(=O)N1CCn2c1nc1ccccc12)C(=O)N[C@@H](C(=O)O)c1ccccc1 | -2 | i | 4 | 51* | -2 | 42* | -5
O=C(COC(=O)c1ccccc1Cc1ccccc1)NC1CCS(=O)(=O)C1 (configuration not stated) | 0 | + | -5 | -18 | -3 | · | ·
CCOC(=O)c1c(-c2ccccc2)nc2ccc(Cl)cn12 | -4 | i | -3 | 6 | -4 | · | ·
O=C(CSc1nnc(-c2ccccc2Br)o1)Nc1nncs1 | 12 | i | 2 | 44* | -3 | -2 | -4
CCCC(=O)Nc1ccc(NC(=O)c2cccc(OC)c2)cn1 | 0 | i | 8 | -5 | -2 | · | ·
O=C(Nc1nc2c(s1)CCc1ccccc1-2)c1cccs1 | -8 | i | 0 | -13 | 3 | · | ·
c1coc(-c2nnc3sc(C4CCCCC4)nn23)c1 | 8 | i | 4 | 8 | -6 | · | ·
COC(=O)[C@H](CC(C)C)NC(=O)c1cc2c(cn1)[nH]c1ccccc12 | 1 | i | 2 | 39* | -5 | 13 | 8
CCNCc1ccccc1OCc1ccccc1 | -3 | i | 0 | 0 | -2 | · | ·
Cc1c(OCC(=O)N2CCC(C(=O)O)CC2)ccc2c3c(c(=O)oc12)CCC3 | -5 | i | -8 | 5 | 0 | · | ·
COc1ccc(C(=O)N(c2ccccc2)c2nccc3ccccc23)cc1OC | · | · | 3 | · | -1 | · | ·
Cc1ccc(-n2nc3ccc(N)cc3n2)cc1Cl | 6 | i | -8 | 32* | -14 | -42 | -1
N#C/C(=C\c1ccc(O)c(O)c1)C(=O)Nc1cccc2ncccc12 | -8 | i | 4 | 63* | 4 | 30* | 3
COc1ccccc1Oc1ccc2c(c1)C(=O)N(CC(=O)O)C2=O | -9 | i | 0 | 6 | -7 | · | ·
N#CC1=C(N)SC(N)=C(C#N)C1c1c(Cl)cccc1Cl | -17 | i | -8 | 46* | 31 | -13 | 2
O=C(O[C@@H]1OC2COC(=O)c3cc(O)c(O)c(O)c3-c3c(cc(O)c(O)c3O)C(=O)O[C@@H]([C@H]1O)[C@@H]2O)c1cc(O)c(O)c(O)c1 | 15 | i | 28* | 62* | -4 | 45* | -2
CC(C)c1nnc(NC(=O)CSc2ncn[nH]2)s1 | 3 | i | 2 | 42* | -9 | 52* | 4
O=C(CCc1ccc(O)c(O)c1)NNC(=S)Nc1ccc(Br)cc1Cl | 1 | i | 3 | 54* | -3 | 10 | -9
c1ccc(CN2CCCC3(CCCN(Cc4nc(CC5CC5)no4)C3)C2)cc1 (configuration not stated) | 4 | i | -2 | -9 | 2 | · | ·
CCOC(=O)c1sc(NNC(=O)c2ccc(C)cc2)nc1C | -5 | i | -11 | 37* | -8 | 8 | -1
O=c1[nH][nH]c(=S)n1-c1ccccc1C(F)(F)F | · | · | · | 61* | · | 18 | -3
